Here are results for four compounds from PubChem BioAssay (NCATS).

Test [1] addresses Cytochrome P450 1A2 (Homo sapiens) (UniProt P05177). Kind of test: p450-cyp1a2 (AID 410; calls by dose curve; note: potency is the fitted concentration of half-maximal effect). In short, it runs like this:
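Read-out is luminescence from luciferin produced by CYP1A2 demethylation of Luciferin-ME (100uM, at Km). Detection reagent stopped the 60 min NADPH-dependent reaction; signals were normalized to 57 uM furafylline.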

The target of test [2] is Glucocorticoid receptor (Homo sapiens) (UniProt P04150). In words: GR-GFP Redistribution (AID 450;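 active = compounds whose dose series gives a full or clear partial fitted curve of increased nuclear translocation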; note: potency is the fitted concentration of half-maximal effect).
Chain of Glucocorticoid receptor (Homo sapiens) (P04150 whole entry, looked up, the tested form may be a part): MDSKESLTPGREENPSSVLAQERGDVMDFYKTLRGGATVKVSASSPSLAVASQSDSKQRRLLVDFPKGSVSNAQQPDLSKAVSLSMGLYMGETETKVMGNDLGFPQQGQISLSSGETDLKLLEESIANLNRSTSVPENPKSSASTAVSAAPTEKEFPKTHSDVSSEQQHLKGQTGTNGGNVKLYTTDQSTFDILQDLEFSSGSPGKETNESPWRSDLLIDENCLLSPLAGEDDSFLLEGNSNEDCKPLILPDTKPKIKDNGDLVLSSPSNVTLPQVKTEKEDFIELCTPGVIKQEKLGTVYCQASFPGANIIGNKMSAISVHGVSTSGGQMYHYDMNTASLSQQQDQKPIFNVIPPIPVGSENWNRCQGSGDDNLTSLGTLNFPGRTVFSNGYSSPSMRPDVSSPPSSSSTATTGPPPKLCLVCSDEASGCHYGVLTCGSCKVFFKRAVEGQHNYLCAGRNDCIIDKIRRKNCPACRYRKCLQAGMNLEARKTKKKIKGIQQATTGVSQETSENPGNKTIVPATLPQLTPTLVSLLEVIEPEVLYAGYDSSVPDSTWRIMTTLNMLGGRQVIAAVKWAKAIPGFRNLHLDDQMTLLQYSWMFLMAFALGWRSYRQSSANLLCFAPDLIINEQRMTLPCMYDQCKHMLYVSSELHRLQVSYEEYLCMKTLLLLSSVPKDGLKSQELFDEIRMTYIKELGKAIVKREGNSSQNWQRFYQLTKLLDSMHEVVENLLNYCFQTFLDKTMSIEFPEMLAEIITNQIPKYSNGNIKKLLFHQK
Test [3] addresses Mitogen-activated protein kinase 10 (Mus musculus) (UniProt Q61831). In words: JNK3 AlphaScreen Assay (AID 530; active = well fitted curve in either direction with a large enough effect, not every such curve was filed as active;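 note: kinase came from lysate of stimulated human HepG2 cells; signal reports phosphorylation of biotinylated GST-cJun 1-79 at Ser73 with 10 µM ATP; series mostly up to about 57 µM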). Summed up: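 HepG2 lysate (IL-1b/TNFa pre-activated) + biotin-GST-cJun 1-79 + anti-pSer73 cJun; cpd titration, 15 min RT; ATP 10 uM start; Tris pH 7.6, MgCl2, DTT, vanadate; beads in EDTA buffer; AlphaScreen.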
A general note: Alpha assays give light when donor and acceptor beads are brought close together.

Test [4] addresses 3',5'-cyclic-AMP phosphodiesterase 4B (Homo sapiens) (UniProt Q07343). Kind of test: qHTS Assay for Inhibitors of PDE-IV (AID 607; active = well fitted activation curve with a large enough effect in the main read-out, with a control signal flat, not every such curve was filed as active; note: potency is the fitted concentration of half-maximal effect). Summed up:
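ACTOne HEK293 cells carry a modified cAMP-gated CNG channel and express endogenous PDE4; plated 1000 cells/well, compounds up to 22.9 uM final. Membrane-potential dye fluorescence (ex 535/em 590) was read; parental cells received 10 uM forskolin + 100 uM RO 20-1724.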
In general terms: Quantitative high-throughput screening tests each substance at several concentrations.

The target in test [5] is Cytochrome P450 2C19 (Homo sapiens) (UniProt P33261). Kind of test: qHTS Assay for Inhibitors and Substrates of Cytochrome P450 2C19 (AID 899). Note: nearly all actives have a fitted effect of over 60% in size. Note: potency is the fitted concentration of half-maximal effect. Summed up:
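Signal comes from luciferase acting on luciferin released by CYP2C19-mediated hydroxylation of Luciferin-H EGE, 10uM (KM). Assay mix: 5nM enzyme, 50mM KPO4; 60 min at 37C with NADPH regeneration. Data normalized against 57uM ketoconazole.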

Test [6] has as its target Glucocorticoid receptor (Homo sapiens) (UniProt P04150). Kind of test: GR-EFC Redistribution (AID 451; calls by dose curve; note: potency is the fitted concentration of half-maximal effect). The settings on record: CHO-K1 GR-EFC translocation, beta-gal luminescence, 2 h. In short, it runs like this:
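CHO-K1 cells expressing nuclear EA and GR-ED fragments of b-gal; compounds titrated up to 46 uM final, 2 h at 37 C. GR nuclear translocation read as complemented b-gal luminescence after 1 h RT detection.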

The target of test [7] is Cytochrome P450 2C9 (Homo sapiens) (UniProt P11712). Kind of test: qHTS Assay for Inhibitors and Substrates of Cytochrome P450 2C9 (AID 883). Note: nearly all actives have a fitted effect of over 60% in size. Note: potency is the fitted concentration of half-maximal effect. In short, it runs like this:
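Signal: luciferase luminescence reporting luciferin produced by CYP2C9. Conditions: 10nM enzyme, Luciferin-H 100uM at KM, 25mM KPO4, 37C, 60 min NADPH-driven reaction. Reference: 57uM sulphaphenazole as 100% inhibition.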

Test [8] addresses Cytochrome P450 2D6 (Homo sapiens) (UniProt P10635). In words: qHTS Assay for Inhibitors and Substrates of Cytochrome P450 2D6 (AID 891).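 Note: luciferin methyl ether substrate demethylated by CYP2D6 with NADPH regeneration; nearly all actives have a fitted effect of over 60% in size.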 In short, it runs like this:
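Luminescent read-out of luciferin formed by 5 nM human CYP2D6 demethylating 30 uM Luciferin-ME EGE (Km level) over 60 min at room temperature after NADPH regeneration addition. Data normalized to full inhibition by 1.43 uM quinidine.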

For test [9], the target named is Cytochrome P450 3A4 (Homo sapiens) (UniProt P08684). Kind of test: qHTS Assay for Inhibitors and Substrates of Cytochrome P450 3A4 (AID 884). Note: potency is the fitted concentration of half-maximal effect; nearly all actives have a fitted effect of over 50% in size. In short, it runs like this: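 Luminescent readout of luciferin produced by CYP3A4 (20 nM) dealkylation of Luciferin-PPXE, 25 uM (its KM). NADPH-driven reaction ran 60 min at RT after 10 min compound preincubation; data scaled to 57 uM ketoconazole as 100% inhibition.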
Chain of Cytochrome P450 3A4 (Homo sapiens) (P08684 whole entry, looked up): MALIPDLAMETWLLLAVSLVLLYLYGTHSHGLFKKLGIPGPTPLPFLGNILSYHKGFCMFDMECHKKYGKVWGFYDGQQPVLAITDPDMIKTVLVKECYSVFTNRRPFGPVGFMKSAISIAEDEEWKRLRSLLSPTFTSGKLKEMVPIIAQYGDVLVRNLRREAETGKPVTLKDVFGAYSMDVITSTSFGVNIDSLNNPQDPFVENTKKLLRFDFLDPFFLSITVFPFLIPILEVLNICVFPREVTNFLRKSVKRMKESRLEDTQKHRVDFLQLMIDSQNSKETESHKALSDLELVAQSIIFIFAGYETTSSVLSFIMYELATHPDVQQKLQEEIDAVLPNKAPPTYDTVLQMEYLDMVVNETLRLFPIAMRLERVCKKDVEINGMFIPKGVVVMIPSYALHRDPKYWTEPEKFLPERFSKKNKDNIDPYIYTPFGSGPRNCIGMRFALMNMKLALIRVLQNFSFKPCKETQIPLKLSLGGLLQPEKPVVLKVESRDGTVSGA

For test [10] the target is unchanged. In words: qHTS Assay for Activators of Cytochrome P450 3A4 (AID 885). Note: nearly all actives have a fitted effect of over 65% in size. Summed up:
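CYP3A4 activity: Luciferin-PPXE O-dealkylation, 25uM substrate, 200mM KPO4, RT throughout. Read-out is luciferase luminescence; higher values reflect activation.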

Test [11] concerns the target DNA dC->dU-editing enzyme APOBEC-3G (Homo sapiens) (UniProt Q9HC16). Kind of test: qHTS for inhibitors of Vif-A3G interactions: Validation (AID 588379). Summed up:
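Yellow fluorescence (Ex 488, Em 500-530) of Vif-coexpressing HeLa A3G-eYFP cells, scanned by Acumen cytometer, reports blocked A3G degradation. Cells plated at 700/well overnight at 37 deg C before compound addition, then a further overnight compound incubation at 37 deg C.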

A number with no mark means an inactive call. Inconclusive results are not listed. Activity calls are given as the source filed them. Unless noted, calls come from the whole dose curve; as a rule, active = well fitted curve in the direction sought with a large enough effect; inconclusive = small, poorly fitted or top-dose-only effect, or another doubt; inactive = no such curve, though single readings can be large; an effect the other way counts as inactive or inconclusive. Some results are limits rather than exact numbers.

Chain of Cytochrome P450 1A2 (Homo sapiens) (P05177 whole entry, looked up): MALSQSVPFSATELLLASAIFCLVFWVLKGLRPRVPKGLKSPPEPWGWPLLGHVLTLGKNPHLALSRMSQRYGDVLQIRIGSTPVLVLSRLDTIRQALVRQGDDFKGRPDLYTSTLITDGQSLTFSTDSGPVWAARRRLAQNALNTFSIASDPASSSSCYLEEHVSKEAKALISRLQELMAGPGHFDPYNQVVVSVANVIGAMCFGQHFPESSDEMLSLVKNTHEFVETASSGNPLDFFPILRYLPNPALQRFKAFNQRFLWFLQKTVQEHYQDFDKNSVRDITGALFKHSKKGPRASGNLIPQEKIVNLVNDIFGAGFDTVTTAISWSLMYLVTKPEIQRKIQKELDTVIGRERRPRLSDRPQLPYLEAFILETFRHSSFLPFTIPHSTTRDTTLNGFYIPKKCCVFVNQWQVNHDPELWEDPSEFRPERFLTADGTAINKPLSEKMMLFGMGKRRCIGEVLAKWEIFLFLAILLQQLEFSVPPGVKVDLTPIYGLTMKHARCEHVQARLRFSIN
Chain of 3',5'-cyclic-AMP phosphodiesterase 4B (Homo sapiens) (Q07343 whole entry, looked up): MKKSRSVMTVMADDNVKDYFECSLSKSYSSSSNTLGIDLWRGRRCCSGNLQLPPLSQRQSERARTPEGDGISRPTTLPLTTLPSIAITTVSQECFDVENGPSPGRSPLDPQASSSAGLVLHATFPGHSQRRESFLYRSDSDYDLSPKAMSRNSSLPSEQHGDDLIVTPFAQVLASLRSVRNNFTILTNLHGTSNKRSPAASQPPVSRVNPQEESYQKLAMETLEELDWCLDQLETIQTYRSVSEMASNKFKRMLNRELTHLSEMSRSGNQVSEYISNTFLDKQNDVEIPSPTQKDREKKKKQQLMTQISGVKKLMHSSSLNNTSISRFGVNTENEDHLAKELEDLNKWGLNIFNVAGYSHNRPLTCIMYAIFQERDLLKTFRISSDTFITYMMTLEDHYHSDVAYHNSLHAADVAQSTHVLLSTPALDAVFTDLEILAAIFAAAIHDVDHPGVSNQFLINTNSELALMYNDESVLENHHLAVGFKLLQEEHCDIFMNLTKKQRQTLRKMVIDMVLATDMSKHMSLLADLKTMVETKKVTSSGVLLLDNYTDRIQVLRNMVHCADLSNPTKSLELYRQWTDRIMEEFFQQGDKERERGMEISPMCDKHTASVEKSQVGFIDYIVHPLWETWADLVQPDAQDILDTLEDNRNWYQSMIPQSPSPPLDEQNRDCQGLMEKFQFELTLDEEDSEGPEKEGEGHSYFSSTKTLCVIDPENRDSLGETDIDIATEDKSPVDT
Chain of Cytochrome P450 2C9 (Homo sapiens) (P11712 whole entry, looked up): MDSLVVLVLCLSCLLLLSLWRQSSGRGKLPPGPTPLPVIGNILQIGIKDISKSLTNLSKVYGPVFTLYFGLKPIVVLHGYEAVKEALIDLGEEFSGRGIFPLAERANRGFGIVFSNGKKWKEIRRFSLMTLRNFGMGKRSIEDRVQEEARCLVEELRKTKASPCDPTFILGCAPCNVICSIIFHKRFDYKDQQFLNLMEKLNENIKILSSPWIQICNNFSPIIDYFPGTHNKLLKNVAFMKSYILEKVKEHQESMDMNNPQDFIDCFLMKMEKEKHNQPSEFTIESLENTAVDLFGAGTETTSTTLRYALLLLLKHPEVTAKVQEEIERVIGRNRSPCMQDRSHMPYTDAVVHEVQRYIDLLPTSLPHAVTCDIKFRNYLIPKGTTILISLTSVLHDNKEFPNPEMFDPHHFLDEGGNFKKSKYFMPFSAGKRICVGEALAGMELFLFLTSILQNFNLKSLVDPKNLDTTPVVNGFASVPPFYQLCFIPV
Chain of Cytochrome P450 2C19 (Homo sapiens) (P33261 whole entry, looked up): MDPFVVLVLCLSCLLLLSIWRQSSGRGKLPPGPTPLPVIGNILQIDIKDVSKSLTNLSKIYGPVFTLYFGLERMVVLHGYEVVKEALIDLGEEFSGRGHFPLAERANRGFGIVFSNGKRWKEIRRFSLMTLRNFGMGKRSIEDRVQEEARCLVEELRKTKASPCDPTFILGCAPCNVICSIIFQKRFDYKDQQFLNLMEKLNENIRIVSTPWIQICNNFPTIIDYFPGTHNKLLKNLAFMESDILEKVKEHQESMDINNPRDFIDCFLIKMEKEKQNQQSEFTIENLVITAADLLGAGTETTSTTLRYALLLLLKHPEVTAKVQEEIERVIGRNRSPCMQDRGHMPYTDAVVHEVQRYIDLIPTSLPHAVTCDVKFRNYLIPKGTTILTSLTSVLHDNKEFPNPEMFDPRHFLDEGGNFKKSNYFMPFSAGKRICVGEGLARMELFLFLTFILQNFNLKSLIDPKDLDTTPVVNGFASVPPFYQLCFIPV
Chain of DNA dC->dU-editing enzyme APOBEC-3G (Homo sapiens) (Q9HC16 whole entry, looked up): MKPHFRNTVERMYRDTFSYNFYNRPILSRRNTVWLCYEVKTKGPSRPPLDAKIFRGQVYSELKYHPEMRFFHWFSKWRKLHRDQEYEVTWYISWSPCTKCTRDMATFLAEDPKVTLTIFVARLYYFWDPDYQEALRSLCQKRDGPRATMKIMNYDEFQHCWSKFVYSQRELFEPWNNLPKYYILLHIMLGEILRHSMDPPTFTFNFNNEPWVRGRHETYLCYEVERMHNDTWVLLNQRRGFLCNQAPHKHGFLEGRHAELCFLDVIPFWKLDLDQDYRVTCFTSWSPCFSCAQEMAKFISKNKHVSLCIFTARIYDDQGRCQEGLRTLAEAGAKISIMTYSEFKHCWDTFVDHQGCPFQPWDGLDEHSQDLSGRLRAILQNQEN
Chain of Cytochrome P450 2D6 (Homo sapiens) (P10635 whole entry, looked up): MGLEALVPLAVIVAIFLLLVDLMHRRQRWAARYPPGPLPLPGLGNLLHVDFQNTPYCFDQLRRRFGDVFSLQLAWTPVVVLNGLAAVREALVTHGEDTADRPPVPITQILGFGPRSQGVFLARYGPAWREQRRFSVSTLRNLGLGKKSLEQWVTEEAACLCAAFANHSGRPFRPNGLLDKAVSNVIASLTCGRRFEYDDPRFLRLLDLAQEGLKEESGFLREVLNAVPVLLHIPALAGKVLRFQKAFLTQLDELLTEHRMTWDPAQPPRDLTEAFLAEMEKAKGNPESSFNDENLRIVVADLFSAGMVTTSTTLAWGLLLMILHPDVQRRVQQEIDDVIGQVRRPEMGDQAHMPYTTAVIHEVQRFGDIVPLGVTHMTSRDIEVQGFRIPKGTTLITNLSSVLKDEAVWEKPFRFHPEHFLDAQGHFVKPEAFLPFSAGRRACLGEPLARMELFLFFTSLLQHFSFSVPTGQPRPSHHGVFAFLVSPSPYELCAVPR

For the compound `C=C1C(=O)O[C@H]2C[C@@]3(C)CCCC(=C)[C@@H]3C[C@H]12`, the Potency in test [1] is 20 µM (active); in test [2] it was over 46 µM; in test [4], 7.55 µM (active); in test [5], 2.51 µM (active). Besides, the Potency entry in [3] was “inactive”.
Turning to `CC(C)C[C@@H](CC(=O)N[C@@H](CCC(=O)O)CC(=O)O)NC(=O)[C@@H]1CNCC[C@H]1NC(=O)C[C@H](CCCN)NC(=O)C[C@H](Cc1ccccc1)NC(=O)[C@@H]1CCCC[C@H]1N`, the Potency is 25.1 µM (active) in [1] and over 46 µM in test [6]. In addition, the Potency result in test [3], in test [4], in test [7], in [8] and in test [5] was “inactive” throughout.
Take `COc1cccc(-c2oc3ccccc3c(=O)c2O)c1`: the Potency was 0.2 µM (active) in [1]; over 46 µM in test [2]; 12.6 µM (active) in test [7]; 12.6 µM (active) in test [9]; 6.31 µM (active) in [5]. Moreover, the Potency entry in test [4] and in test [10] was “inactive” throughout. In test [11], the compound was classed as inactive.
As for `O=c1c(O)c(-c2cccc(O)c2)oc2ccccc12`, the Potency in test [1] was 0.501 µM (active); in test [2], over 46 µM; in test [7] it was 15.8 µM (active); in test [9] it was 15.8 µM (active); in test [5], 25.1 µM (active). Also, the Potency entry in [10] was “inactive”. The outcome in test [11] was inactive.
